# Only some compounds are listed: those with a hit (about 2.9% of all), similar ones and a draw of the others.
# TRPML1 inh = qHTS for Inhibitors of the Human Mucolipin Transient Receptor Potential 1 (TRPML1); Mucolipin-1 (Homo sapiens), Q9GZU1; TRPML1-inducible cells, Ca2+ dye fluorescence, FDSS; active compounds read low; inhibition of EC80 agonist-evoked calcium signal; activity change, negative = inhibition, % (concentration not given with the values); actives 0.02% (n = 390,000); AID 624415, 2012; in the data active = activity change below about -50%; inconclusive = between about -30% and that limit;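 also: stimulus is agonist 54-4 at its EC80 concentration; % is scaled to controls: 0 for no effect and ±100 for the full control effect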
# Target sequence (Q9GZU1 whole entry, looked up): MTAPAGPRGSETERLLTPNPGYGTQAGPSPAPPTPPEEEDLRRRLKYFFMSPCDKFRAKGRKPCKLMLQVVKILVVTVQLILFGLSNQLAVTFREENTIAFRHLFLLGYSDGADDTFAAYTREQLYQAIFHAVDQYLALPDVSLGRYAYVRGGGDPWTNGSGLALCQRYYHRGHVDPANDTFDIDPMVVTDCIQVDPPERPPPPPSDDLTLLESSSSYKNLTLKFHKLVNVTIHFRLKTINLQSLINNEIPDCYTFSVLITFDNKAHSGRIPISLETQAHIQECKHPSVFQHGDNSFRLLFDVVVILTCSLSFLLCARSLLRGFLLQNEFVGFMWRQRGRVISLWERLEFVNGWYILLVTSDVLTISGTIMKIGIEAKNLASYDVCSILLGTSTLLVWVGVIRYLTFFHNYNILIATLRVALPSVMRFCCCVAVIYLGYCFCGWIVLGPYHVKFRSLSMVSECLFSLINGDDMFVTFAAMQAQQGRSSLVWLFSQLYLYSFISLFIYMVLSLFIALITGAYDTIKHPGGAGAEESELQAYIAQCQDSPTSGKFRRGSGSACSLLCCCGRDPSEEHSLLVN
#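 Calcium fluorescence in TRPML1-DL cells induced overnight with Tet: a 110 s read after compound pin addition, then a 110 s antagonist read after challenge with 54-4 at 4 uM final (EC80).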
# DRD3 antagonist = qHTS of D3 Dopamine Receptor Antagonist: qHTS | D3R cells, DiscoveRx beta-arrestin luminescence, antagonist mode; active compounds read low | max response, negative = inhibition, % | actives 2.5% (n = 360,000); in the data active = max response below about -50%; inconclusive = no clear call, values can overlap the other calls; also: % is scaled to controls: 0 for no effect and ±100 for the full control effect
#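 Cells expressing the human receptor were seeded at 1500 cells/well, incubated overnight at 37 degrees C in 5% CO2, then exposed to library compounds with dopamine controls for 90 minutes at 37 degrees C before luminescent detection.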
# D3 ag = qHTS of D3 Dopamine Receptor Agonist: qHTS. D3R DiscoveRx beta-arrestin cells, luminescence, 90 min. max activation, %. actives 0.58% (n = 410,000); in the data active = max activation above about 30%; also: 0% is about no effect
#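 Cells at 1500/well, incubated overnight, then treated with pinned compounds (dopamine as control) for 90 min at 37 degrees C. DiscoveRx reagent added for 30 - 60 minutes at room temperature; luminescence read.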
# TRPML1 agonist = qHTS for Agonists of the Human Mucolipin Transient Receptor Potential 1 (TRPML1) | TRPML1-expressing cells, Ca2+ dye fluorescence, FDSS | actives 0.12% (n = 410,000) | Mucolipin-1 (Homo sapiens), Q9GZU1 | AID 624414, 2012 | activation, % (concentration not given with the values); in the data active = activation above about 50%; inconclusive = mostly about 30% to 49%; also: 0% is about no effect
#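 In this qHTS format, compounds were pin-transferred onto Ca8-dye-loaded TRPML1-DL cells induced with Tet overnight, and intracellular Ca2+ fluorescence was recorded kinetically for 110 s after a 10 s baseline. A subsequent 4uM final 54-4 (EC80) addition followed by a second 110 s read served as the antagonist phase.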
# * hit, by the source's call; ? = inconclusive; · = no result shown.
SMILES,TRPML1 inh,DRD3 antagonist,D3 ag,TRPML1 agonist
FC(F)(F)c1ccc2c(c1)ncn2C1CCN(Cc2nnnn2C2CCCCC2)CC1,-3,-13,2,0
O=C1NCN(c2ccccc2)C12CCN(C(c1cccc3ccccc13)c1nnnn1C1CCCC1)CC2 (stereo not given),·,-1,-15,0
O=c1[nH]c(=O)n(Cc2ccco2)c(O)c1C=NCc1cccs1,-4,5,3,0
C[C@@H]1[C@H]2Cc3ccc(O)cc3[C@]1(C)CCN2C,·,·,-15,·
C=CCN1CC[C@]23c4c5ccc(O)c4OC2C(O)C=CC3[C@H]1C5 (stereo not given in full),-8,-110*,-95,-1
CN1CCN(Cc2ccccc2Sc2ccccc2)CC1,-3,-51*,-19,1
CCN(CCCl)c1cc(CN(C)C)cc(NC(=O)c2ccc(C(=O)Nc3cc(CN(C)C)cc(N(CC)CCCl)c3)cc2)c1,5,-84*,-12,0
CN1CCN(CCOC2c3ccccc3CSc3ccc(Cl)cc32)CC1 (stereo not given),-5,-90*,-33,0
Oc1ccccc1-c1ccccc1,·,·,-8,·
Nc1c(Cl)c(Cl)c(Cl)c(Cl)c1Cl,·,·,12,·
CCC(c1nnnn1-c1ccc2c(c1)OCCO2)N1CCC2(CC1)C(=O)NCN2c1ccccc1 (stereo not given),·,-51*,-7,-1
CNC(=O)O/N=C/C(C)(C)S(C)=O (stereo not given),·,·,·,0
COc1ccc(C(=O)C2CCCN(Cc3cccc(C)n3)C2)c(OC)c1 (stereo not given),-7,14,-9,-1
CC(C)(C)n1nnnc1C(c1ccccc1)N1CCC2(CC1)C(=O)NCN2c1ccccc1 (stereo not given),·,-67*,-12,-1
CN1C[C@H](CO)C[C@@H]2c3cccc4[nH]cc(c34)C[C@H]21,-13,-56*,30*,0
COc1ccc(CN2CCN(Cc3ccccc3F)CC2)cc1,2,-73*,-38,-1
CCC(=O)Nc1ccc(N2CCN(CC)CC2)c(Cl)c1,-8,-11,-7,0
CCCOC(=O)Cc1ccc(OCC(=O)N(CC)CC)c(OC)c1,·,·,6,·
CSc1ccc(CN2CCN(C(=O)Cc3ccccc3)CC2)cc1,7,0,-6,0
C[C@H]1CC[C@]2(NC1)O[C@H]1C[C@H]3[C@@H]4CC[C@H]5C[C@@H](O)CC[C@]5(C)[C@H]4CC[C@]3(C)[C@H]1[C@@H]2C,·,·,-20,·
CCC1(c2ccccc2)C(=O)NC(=O)NC1=O,52,-116*,-7,-1
COc1ccc(OC)c([C@@H](O)[C@H](C)N)c1,·,·,-8,·
O=c1[nH]c(=O)n(CCC2=CCCCC2)c(O)c1C=Nc1cccc(F)c1,9,-21,-2,-1
Cc1ccsc1C(=O)C1CCCN(Cc2cc(C(C)C)n[nH]2)C1 (stereo not given),-20,-81*,-26,1
O=C(O)[C@@H](O)[C@H](O)C(=O)O,22,12,3,0
SMILES,TRPML1 inh,DRD3 antagonist,D3 ag,TRPML1 agonist
COC(=O)C1=C(c2c(C)noc2C)C[C@@H]2CC[C@H]1N2C(=O)N1CCCC1,-3,6,58*,-1
COc1cc([N+](=O)[O-])cc([N+](=O)[O-])c1N,·,·,·,-1
COC(=O)C1=C(c2ccc(F)cc2F)C[C@@H]2CC[C@H]1N2C(=O)NCc1ccco1,-12,?,41*,0
CN1CCN(c2nc(N)c(Br)c(Cl)n2)CC1,1,-69*,-2,0
COC(=O)C1=C(c2cc3ccccc3s2)C[C@@H]2CC[C@H]1N2C(=O)N1CCCCC1,-3,-54*,-21,0
CC(O)CN1CCN(CC(=O)[O-])CCN(CC(=O)[O-])CCN(CC(=O)[O-])CC1.[Gd+3] (stereo not given),·,·,4,·
O=C1NCN(c2ccccc2)C12CCNCC2,-4,-86*,-33,0
C[C@@H]1O[C@@H](O[C@@H]2C=C3CC[C@@H]4[C@@H](CC[C@]5(C)[C@H](c6ccc(=O)oc6)CC[C@@]45O)[C@@]3(C)CC2)[C@H](O)[C@H](O)[C@H]1O,·,·,·,0
COC(=O)C1=C(c2cc3ccccc3s2)C[C@@H]2CC[C@H]1N2C(=O)NCc1ccccc1,0,-23,-5,1
COc1cc2c(cc1OC)-c1c(OC)c(OC)cc3c1[C@H](C2)N(C)CC3,1,-59*,-41,0
COc1ccc(CCN(C)Cc2ccc(F)cc2F)cc1OC,16,-77*,-28,0
O=C(C1CCCO1)N1CCC2(CC1)OCCO2 (stereo not given),-3,-60*,14,0
